{
  "source": "the supplement of paper PMC13380429",
  "data": [
    {"test_system": "Vero E6 infected with SARS-CoV-2", "experiment": "inhibition of SARS-CoV-2 cytopathic effect; higher = more antiviral protection, active = above 15", "conditions": "10000 nM; 48 h", "values": [
      {"smiles": "CCOc1cc(C(C)(C)C)ccc1C1=N[C@@](C)(c2ccc(Cl)cc2)[C@@](C)(c2ccc(Cl)cc2)N1C(=O)N1CCN(CCCS(C)(=O)=O)CC1", "inhibition of SARS-CoV-2 cytopathic effect": "5.99% (inactive)"},
      {"smiles": "Cc1ccccc1-n1c(Cn2ncc3c(N)ncnc32)nc2cccc(C)c2c1=O", "inhibition of SARS-CoV-2 cytopathic effect": "54.3% (active)"},
      {"smiles": "Cc1cccc(Nc2ccncc2S(=O)(=O)NC(=O)NC(C)C)c1", "note": "[torasemide]", "inhibition of SARS-CoV-2 cytopathic effect": "-1.02% (inactive)"},
      {"smiles": "CC(C)[C@H](CO)Nc1nc(Nc2cccc(Cl)c2)c2ncn(C(C)C)c2n1", "note": "[purvalanol-A]", "inhibition of SARS-CoV-2 cytopathic effect": "-2.25% (inactive)"},
      {"smiles": "CCn1cc(C(=O)O)c(=O)c2cc(F)c(N3CCN(C)CC3)cc21", "note": "[pefloxacin]", "inhibition of SARS-CoV-2 cytopathic effect": "1.98% (inactive)"},
      {"smiles": "CCOC(=O)c1ncc2[nH]c3ccc(OCc4ccccc4)cc3c2c1COC", "inhibition of SARS-CoV-2 cytopathic effect": "-5.3% (inactive)"},
      {"smiles": "CC(C[N+](C)(C)C)OC(N)=O", "note": "(stereo not drawn) [bethanechol]", "inhibition of SARS-CoV-2 cytopathic effect": "-6.25% (inactive)"},
      {"smiles": "COc1ccc(/C=C/C(=O)Nc2ccccc2C(=O)O)cc1OC", "note": "[tranilast]", "inhibition of SARS-CoV-2 cytopathic effect": "1.42% (inactive)"},
      {"smiles": "c1ccc(-c2oc3ncnc(NC[C@@H]4CCCO4)c3c2-c2ccccc2)cc1", "inhibition of SARS-CoV-2 cytopathic effect": "1.78% (inactive)"},
      {"smiles": "O=C(Nc1ccc([N+](=O)[O-])cc1O)Nc1ccccc1Br", "inhibition of SARS-CoV-2 cytopathic effect": "-2.06% (inactive)"},
      {"smiles": "C[C@]1(COc2ccc(N3CCC(Oc4ccc(OC(F)(F)F)cc4)CC3)cc2)Cn2cc([N+](=O)[O-])nc2O1", "note": "[delamanid]", "inhibition of SARS-CoV-2 cytopathic effect": "1.84% (inactive)"},
      {"smiles": "CCc1c(-c2ccccc2)c(-c2ccccc2)nn1-c1ccccc1-c1cccc(OCC(=O)O)c1", "inhibition of SARS-CoV-2 cytopathic effect": "-0.58% (inactive)"},
      {"smiles": "Nc1ncc2c(n1)CC(c1ccco1)CC2=O", "note": "(stereo not drawn)", "inhibition of SARS-CoV-2 cytopathic effect": "3.17% (inactive)"}
    ]}
  ]
}
